# Screening data deposited in PubChem by National Center for Advancing Translational Sciences (NCATS).
# Sampled rows, rich in hits. Any-hit rate of the full collection: about 17%.
# TDP1 inh: qHTS Assay for Inhibitors of Tyrosyl-DNA Phosphodiesterase (TDP1); Tyrosyl-DNA phosphodiesterase 1 (Homo sapiens), Q9NUW8; recombinant TDP1, AlphaScreen DNA substrate cleavage; Potency, µM (highest dose often 130 µM), without a hit: at the top dose activity change, negative = inhibition, hits mostly inhibitors; 0.28% of 350,000 active; AID 485290, 2010; note: % is set by controls: 0 for no effect and ±100 for the full control effect; nearly all actives have a fitted effect of over 40% in size
# Target sequence (Q9NUW8 whole entry, looked up): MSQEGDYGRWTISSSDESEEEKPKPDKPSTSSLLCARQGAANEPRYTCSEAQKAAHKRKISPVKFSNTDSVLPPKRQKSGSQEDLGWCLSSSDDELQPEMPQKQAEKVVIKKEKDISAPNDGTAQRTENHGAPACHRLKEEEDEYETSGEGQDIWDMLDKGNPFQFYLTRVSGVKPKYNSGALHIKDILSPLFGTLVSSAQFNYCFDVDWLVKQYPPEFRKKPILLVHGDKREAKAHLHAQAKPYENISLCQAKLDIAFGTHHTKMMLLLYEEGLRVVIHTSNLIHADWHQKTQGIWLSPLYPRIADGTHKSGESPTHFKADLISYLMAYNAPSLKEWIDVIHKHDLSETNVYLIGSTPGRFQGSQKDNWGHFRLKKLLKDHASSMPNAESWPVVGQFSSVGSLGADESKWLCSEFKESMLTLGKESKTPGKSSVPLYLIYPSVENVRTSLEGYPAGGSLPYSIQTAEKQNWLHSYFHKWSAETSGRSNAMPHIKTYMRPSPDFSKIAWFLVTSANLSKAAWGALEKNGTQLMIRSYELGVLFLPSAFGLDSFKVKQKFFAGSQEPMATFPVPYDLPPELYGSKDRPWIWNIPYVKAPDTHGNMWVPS
#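 Here, a 5' biotin and 3' phosphotyrosine-FITC DNA oligonucleotide reports Tdp1 activity: intact substrate bridges AlphaScreen beads, while cleavage leaves a 3' phosphate and drops signal. All incubations at room temperature.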
# ClpP mod: qHTS Assay for Activators of ClpP. Potency, µM (series often up to 57.5 µM), for the others: at the top dose activity change, negative = active. purified B. subtilis ClpP, FRET peptide cleavage, 20 min. AID 651965, 2013. 1.9% of 340,000 active; active = well fitted falling curve with a large enough effect; inconclusive = small, poorly fitted or top-dose-only effect; inactive = no such curve, though single readings can be large or run the other way; note: the source files actives as falling curves though it sought activators and does not explain the sign; nearly all actives have a fitted effect of over 65% in size
#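 Buffer: 100 mM Tris/HCl pH8, 100 mM KCl, 0.05% low protease BSA, 2.5% glycerol, 0.01% Tween-20. ClpP 10 microg/mL final; 20 min RT; delta FRET normalized to ADEP and DMSO controls.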
# TDP1 cell noCPT: qHTS for Inhibitors of human tyrosyl-DNA phosphodiesterase 1 (TDP1): qHTS in cells in absence of CPT. DT40 Tdp1-/- hTDP1 cells, no CPT, ATP luminescence, 48 h. 15% of 420,000 active. AID 686978, 2013. Potency, µM (doses to about 46.2 µM), inactives show at the top dose activity change, negative = growth inhibition, actives largely listed as inhibitors; note: % is set by controls: 0 for no effect and ±100 for the full control effect; nearly all actives have a fitted effect of over 55% in size
#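 Cells were dispensed at 400 per well, compounds added by pin tool, plates incubated ≥48 hr at 37 °C, then CellTiter-Glo added for 30 min at room temperature before luminescence reading. Line: DT40 Tdp1-/- complemented with hTDP1; camptothecin omitted.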
# DT40 TDP1 CPT: qHTS for Inhibitors of human tyrosyl-DNA phosphodiesterase 1 (TDP1): qHTS in cells in presence of CPT. chicken DT40 Tdp1-/-;hTDP1 cells + 20 nM CPT, ATP luminescence, 48 h. Potency, µM (titrated, usually from 46.2 µM), without a hit: at the top dose activity change, negative = growth inhibition, hits mostly inhibitors. 12% of 420,000 active; note: % is set by controls: 0 for no effect and ±100 for the full control effect; nearly all actives have a fitted effect of over 55% in size
#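 Chicken DT40 Tdp1-/- cells complemented with human TDP1, 400 cells/well, exposed to compounds plus 20 nM camptothecin for at least 48 h at 37 C; viability read as ATP content by CellTiter-Glo luminescence.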
# The depositor's hits bear a star; ? = inconclusive; · = no result shown; [ ] = dose if it differs, or a comment. Unless noted, calls come from the whole dose curve; as a rule, active = well fitted curve in the direction sought with a large enough effect; inconclusive = small, poorly fitted or top-dose-only effect, or another doubt; inactive = no such curve, though single readings can be large; an effect the other way counts as inactive or inconclusive. Potency is the fitted concentration of half-maximal effect.
SMILES,TDP1 inh,ClpP mod,TDP1 cell noCPT,DT40 TDP1 CPT
CC1(C)Cc2c(C#N)c(NCC3CCCO3)nc(-c3ccco3)c2CO1 (centres undefined),·,11µM*,?,?
CC(C)c1ccc(NC(=O)c2cc(Br)ccc2Br)cc1,-5%,-1%,26µM*,?
O=C(NCCCN1CCOCC1)c1ccc(Sc2ccc(Br)cc2)c([N+](=O)[O-])c1,3%,1%,10µM*,6.5µM*
CCNC(=O)N(C)c1c(CC)nc2ccc(C(=O)N3CCN(C(=O)c4ccco4)CC3)cn12,·,0%,-7%,-3%
CCC(=O)c1cc(F)c(N2CCN(C(=O)Cc3ccccc3)CC2)cc1C,-1%,3%,15µM*,21µM*
Cc1nnc2sc(SCC(=O)Nc3cccc(Cl)c3)nn2c1=O,8%,·,-22%,-6%
O=C(CCc1nc(-c2ccccc2F)no1)NCCN1CCN(Cc2ccccc2)CC1,8%,-3%,?,18µM*
CC1CCN(C(=O)c2ccc(S(=O)(=O)Cc3cccc(F)c3)c([N+](=O)[O-])c2)CC1,4%,?,?,?
Cc1cc(Nc2cccc(Cl)c2)nc2ccc(NC(=O)Cc3c(F)cccc3Cl)cc12,-2%,4%,7.3µM*,13µM*
C[C@@H]1C[C@H](Nc2ccccc2)c2ccccc2N1C(=O)c1cccnc1,7%,-3%,4.6µM*,7.3µM*
Cc1c(C(=O)Nc2ccccc2)cnn1-c1ccccc1,·,1%,-29%,-3%
Cc1c(C(=O)N2CCN(S(=O)(=O)c3ccccc3)CC2)oc2ccc(Br)cc12,0%,0%,?,-9%
CCc1ccc(C2=CC(c3cc(Br)ccc3F)n3ncnc3N2)cc1 (centres undefined),3%,32µM*,18µM*,23µM*
CC(=O)Nc1sc2c(c1-c1nc3ccccc3s1)CCN(C(C)C)C2,·,-4%,2.6µM*,2.3µM*
O=C([C@H]1O[C@@H](n2ccc(=O)[nH]c2=O)[C@H](O)[C@@H]1O)N1CCSC1,·,2%,18%,16%
CC(C)Oc1ccc(C(=O)N2CCC(c3nc4ccccc4s3)CC2)cc1,3%,-2%,?,-30%
COc1cccc(Cn2cnc(-c3ccccc3OC)c2-c2cccnc2)c1,·,-21%,?,?
Cc1ccc(C)c(N2CCN(CCCNC(=O)Cn3cccc3C(=O)c3ccccc3)CC2)c1,5%,1%,5.2µM*,5.2µM*
CCN1CCN(S(=O)(=O)c2ccc(Cl)c(C(=O)N(C)C3CCCCC3)c2)CC1,·,0%,?,?
O=C1/C(=C/c2ccccc2)CCc2ccc(Cl)nc21,·,-7%,4.6µM*,2.6µM*
Cc1ccc([C@H]2C[C@H](n3cc(C4CC4)nn3)[C@@H](O)CN2C(=O)c2cccs2)cc1,·,1%,-2%,-6%
O=C(Nc1ccc(/C=C/c2ccc(NC(=O)c3cc(S(=O)(=O)O)c4cccnc4c3O)cc2S(=O)(=O)O)c(S(=O)(=O)O)c1)c1cc(S(=O)(=O)O)c2cccnc2c1O,·,·,-22%,-23%
O=C(c1ccccc1)N1CCN(C(=O)c2ccc([N+](=O)[O-])cc2)CC1,0%,2%,-6%,-30%
C[C@H]1CN([C@@H](C)CO)S(=O)(=O)c2ccc(C#CC(C)(C)O)cc2O[C@H]1CN(C)Cc1ccccc1,·,-2%,23µM*,18µM*
CC(C)NC(=O)C1CCN(C(=O)N2CCOc3ccc(Cl)cc32)CC1,4%,-3%,?,-28%
SMILES,TDP1 inh,ClpP mod,TDP1 cell noCPT,DT40 TDP1 CPT
COc1ccc(Cc2c(C3CCCCC3)nc3cc(C)c(Br)c(C)n23)c(C)c1,·,0%,?,-5%
COc1ccccc1/C=C/C(=O)NNC(=O)c1cccs1,3%,·,0%,-26%
CC(=O)Nc1ccc2[nH]c(C)cc(=O)c2c1,4%,32µM*,-26%,8%
CCOc1ccc(C(=O)Nc2cc3c(cc2N2CCCC2)n(C)c(=O)c(=O)n3C)cc1OCC,2%,28µM*,?,?
Cc1ccc(S(=O)(=O)C[C@@H]2OC[C@H](C(C)C)N2S(=O)(=O)c2ccc(C)cc2)cc1,·,-2%,16µM*,18µM*
COc1ccc(-c2nc3ncccc3o2)cc1NC(=O)c1cccs1,12%,·,15µM*,-20%
CCC(CC)NC(=O)/C=C/c1ccccc1Cl,3%,-4%,?,?
O=C(Nc1ccccc1)N1CCN(c2cccc(C(F)(F)F)c2)CC1,2%,0%,12µM*,21µM*
O=C(CSc1nnc(-c2cccs2)n1-c1ccccc1)N1CCCc2ccccc21,3%,62%,16µM*,?
CN=CC1=C(O)c2ccccc2C1=O,0%,1%,11%,-2%
O=C(CNCc1ccc(Cl)cc1)Nc1cc(S(=O)(=O)N2CCCC2)ccc1Cl,·,1%,?,21µM*
CN(C)c1ccc(N/C(=N\S(=O)(=O)c2cccs2)c2ccccc2)cc1,0%,-1%,6.5µM*,?
O=C(COC(=O)c1ccccc1NCCO)NCCC1=CCCCC1,-11%,25µM*,?,-21%
Cc1ccc(C)c(Cn2nnc3c(=O)[nH]c(C4CCN(S(=O)(=O)c5ccc(S(=O)(=O)NC6CC6)cc5)CC4)nc32)c1,·,·,18µM*,?
COc1ccccc1NC(=O)c1oc2ccccc2c1NC(=O)Cc1cccs1,-1%,4%,?,?
CCOc1ccc(NC(=O)c2sc3nc4c(c(-c5ccccc5)c3c2N)C(=O)CC(C)(C)C4)cc1,·,-4%,-19%,?
O=C(NCC(c1ccc(F)cc1)N1CCOCC1)c1ccc(OCc2ccccc2)cc1 (centres undefined),0%,1%,21µM*,18µM*
O=C(Cc1csc(-c2ccccc2)n1)NCC(=O)Nc1ccc(F)c(F)c1F,0%,·,-9%,-4%
C[C@@H]1CCCCO[C@@H](CN(C)Cc2ccc(C(F)(F)F)cc2)[C@@H](C)CN([C@H](C)CO)C(=O)c2cc(N(C)C)ccc2O1,·,-3%,23µM*,23µM*
Cc1cccc(NC(=O)CSc2nnc3ccc(-c4ccccn4)nn23)c1,·,·,-22%,?
O=C(O)c1ccc(N/N=C/c2cc3ccccc3nc2Cl)cc1,·,-4%,?,-16%
OCC[C@@H]1C[C@H](O)[C@@H](O)[C@]2(Cc3ccccc3CO2)O1,·,-1%,-11%,-14%
COc1cccc(CNC(=O)CCn2c(=O)c3cccn3c3ccc(F)cc32)c1OC,5%,-24%,23µM*,?
O=C(O)Cc1ccc2sc(-c3ccccc3)nc2c1,5%,?,-28%,?
COc1nc(=O)n(C2C=CC(=O)O2)cc1F (centres undefined),·,-1%,2.3µM*,2.3µM*
Cc1cc(C)nc(-n2nc(C)cc2NC(=O)CN2CCC(C)CC2)n1,0%,5%,5.8µM*,5.2µM*
